Each structure is given as a SMILES string. Records with an inconclusive call do not appear. The source made the active and inactive calls. The call rests on the fitted dose curve; in most records, active means well fitted cell-killing curve with a large enough effect; inconclusive means small, poorly fitted or top-dose-only effect; inactive means flat fitted curve, though single readings scatter.

The nature of this test: Cellular viability qHTS for adrenocortical cancer (ACC) cell line NCI-H295R (AID 1963990). Further: nearly all actives have a fitted effect of over 60% in size.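 On activity change, negative = viability loss: 0% = DMSO only wells and -100% = full killing with cytotoxic reference compound.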 As to conditions: CellTiter-Glo ATP luminescence, 48 h; series mostly up to 46.1 µM; activity change, negative = viability loss: at the top concentration. The method in brief:
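CellTiter-Glo ATP luminescence, read 48 h after compound addition, measured viability of NCI-H295R adrenocortical cells grown serum-free with ITS. Final concentrations spanned up to 46 uM. Data normalized to DMSO and doxorubicin, fitted for IC50 and maximal response.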
For the molecule `CCCCCCCCCCC(CO)CCCCCCCC` (stereo not given), the “activity change, negative = viability loss” value is -8.83% (inactive).
Consider `CC(C)[C@@H]1CC[C@@H](C)CC1=O`, for which the “activity change, negative = viability loss” value was -4.8% (inactive).
For the molecule `NCCc1ccn[nH]1`, the “activity change, negative = viability loss” value is -2.3% (inactive).
The same measure, in the same setting: with `CN1CCN(c2cc3c(nn2)Oc2ccccc2N3C)CC1` the figure was -23.9% [at 20 µM] (inactive); with `Cc1cn([C@H]2C=C[C@@H](CO)O2)c(=O)[nH]c1=O`, -3.83% (inactive); with `CC1(C)[C@H](C(=O)O)N2C(=O)C[C@H]2S1(=O)=O`, -16.1% (inactive).
For the molecule `CC[C@@]1(c2ccccc2)NC(=O)N(C)C1=O`, the “activity change, negative = viability loss” value was 11.9% (inactive).
Same read-out and setting: for `O=C1O[C@H]([C@@H](O)CO)C(O)=C1O` the value was -17.4% (inactive); for `CC1(C)Oc2ccc(C#N)cc2[C@@H](N2CCCC2=O)[C@@H]1O`, -4.29% (inactive); for `CN(c1nccc(=O)[nH]1)C1CCN(c2nc3ccccc3n2Cc2ccc(F)cc2)CC1`, 1.54% (inactive).
`Nc1nc(Cl)nc2c1ncn2[C@H]1C[C@H](O)[C@@H](CO)O1`: the “activity change, negative = viability loss” value was -33.7% (inactive).
As to `O=C(Nc1ccc(Cl)cc1)Nc1ccc(Cl)c(Cl)c1`, the Potency is 4.11 µM (active).
In the case of `C[N+](C)(C)CCOC(N)=O`, the “activity change, negative = viability loss” value was -10.3% (inactive).
Take `C[C@@H](CN1CC(=O)NC(=O)C1)N1CC(=O)NC(=O)C1`: the Potency entry was “inactive”.
With `Nc1cccc2c1CN(C1CCC(=O)NC1=O)C2=O` (stereo not given), the “activity change, negative = viability loss” value was -1.65% (inactive).
Still for that read-out and setting: with `OC(CN1CCC(Cc2ccc(F)cc2)CC1)c1ccc(Cl)cc1` (stereo not given) the figure was -12% (inactive); with `CC[N+](CC)(CC)CCOC(=O)C(C1CCCC1)C1CCCC1`, -3.84% (inactive); with `CCOC(=O)n1ccn(C)c1=S`, -23.5% (inactive).
For `C[C@@H]1CC[C@@]2(OC1)O[C@H]1C[C@H]3[C@@H]4CC[C@H]5C[C@@H](O)CC[C@]5(C)[C@H]4CC(=O)[C@]3(C)[C@H]1[C@@H]2C`, the activity change, negative = viability loss is -14.3% [at 3.81 µM] (inactive).
With `C=CCOc1ccccc1OCC(O)CNC(C)C` (stereo not given), the “activity change, negative = viability loss” value was -18.8% (inactive).
In the case of `CN(C(=O)C(Cl)Cl)c1ccc(OC(=O)c2ccco2)cc1`, the “activity change, negative = viability loss” value was -5.99% (inactive).
Still for that read-out and setting: with `CCCn1cnc2c1c(=O)n(CCCCC(C)=O)c(=O)n2C` the figure was -3.64% (inactive).
`CNCCC(Oc1ccccc1OC)c1ccccc1` (stereo not given): the “activity change, negative = viability loss” value was -15.4% (inactive).
As for `CCN1CCC[C@H]1CNC(=O)c1cc(S(N)(=O)=O)ccc1OC`, the “activity change, negative = viability loss” value was 9.62% (inactive).
On to `Cc1nnc(C(=O)NC(C)(C)c2nc(C(=O)NCc3ccc(F)cc3)c(O)c(=O)n2C)o1`, for which the Potency result is “inactive”.
Regarding `Clc1cccc(Cl)c1NC1=NCCN1`, the “activity change, negative = viability loss” value was -21.7% (inactive).
Consider `CCC1(c2ccccc2)C(=O)NCNC1=O`, for which the Potency result is “inactive”.
Regarding `CC(C)(C)c1cc(C=O)cc(C(C)(C)C)c1O`, the “activity change, negative = viability loss” value was -4.92% (inactive).
Regarding `O=C(OCc1ccccc1)c1ccccc1`, the “activity change, negative = viability loss” value was -22.8% (inactive).
Take `Cc1nc(NC(=O)N2CCC[C@H]2C(N)=O)sc1-c1ccnc(C(C)(C)C(F)(F)F)c1`: the Potency was 11.2 µM (active).
Regarding `CC(=O)Nc1ncc([N+](=O)[O-])s1`, the “activity change, negative = viability loss” value was -7.32% (inactive).
Take `C=C(CC)C(=O)c1ccc(OCC(=O)O)c(Cl)c1Cl`: the Potency was 9.2 µM (active).
Consider `Cc1cc(C(C)(C)C)c(O)c(C(C)(C)C)c1`, for which the Potency was 25.9 µM (active).
Still for that read-out and setting: for `COc1ccccc1OCC(O)CN1CCN(CC(=O)Nc2c(C)cccc2C)CC1` (stereo not given) the value was “inactive”.
Consider `CC(=O)N(CC(O)CO)c1c(I)c(C(=O)NCCO)c(I)c(C(=O)NCC(O)CO)c1I` (stereo not given), for which the “activity change, negative = viability loss” value is -1.91% (inactive).

Source of the values: PubChem BioAssay (NCATS).
